# Data: article PMC4336329 (PLoS ONE, 2015)
# About 14,000 (4.5%) of roughly 310,000 compounds showed an effect of 50% or more. The effect is printed as a negative number. This excerpt belongs to a sample that is enriched for strong results.
# Target: human ether-à-go-go-related gene (hERG) potassium channel (human, UniProt Q12809)
# Test: primary screen, population patch clamp on CHO cells stably expressing hERG; higher = less effect of the substance
# 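Note: peak tail current of the secondary pulse compared with the same well before compound.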
# Chain of human ether-à-go-go-related gene (hERG) potassium channel (Q12809 whole entry, looked up): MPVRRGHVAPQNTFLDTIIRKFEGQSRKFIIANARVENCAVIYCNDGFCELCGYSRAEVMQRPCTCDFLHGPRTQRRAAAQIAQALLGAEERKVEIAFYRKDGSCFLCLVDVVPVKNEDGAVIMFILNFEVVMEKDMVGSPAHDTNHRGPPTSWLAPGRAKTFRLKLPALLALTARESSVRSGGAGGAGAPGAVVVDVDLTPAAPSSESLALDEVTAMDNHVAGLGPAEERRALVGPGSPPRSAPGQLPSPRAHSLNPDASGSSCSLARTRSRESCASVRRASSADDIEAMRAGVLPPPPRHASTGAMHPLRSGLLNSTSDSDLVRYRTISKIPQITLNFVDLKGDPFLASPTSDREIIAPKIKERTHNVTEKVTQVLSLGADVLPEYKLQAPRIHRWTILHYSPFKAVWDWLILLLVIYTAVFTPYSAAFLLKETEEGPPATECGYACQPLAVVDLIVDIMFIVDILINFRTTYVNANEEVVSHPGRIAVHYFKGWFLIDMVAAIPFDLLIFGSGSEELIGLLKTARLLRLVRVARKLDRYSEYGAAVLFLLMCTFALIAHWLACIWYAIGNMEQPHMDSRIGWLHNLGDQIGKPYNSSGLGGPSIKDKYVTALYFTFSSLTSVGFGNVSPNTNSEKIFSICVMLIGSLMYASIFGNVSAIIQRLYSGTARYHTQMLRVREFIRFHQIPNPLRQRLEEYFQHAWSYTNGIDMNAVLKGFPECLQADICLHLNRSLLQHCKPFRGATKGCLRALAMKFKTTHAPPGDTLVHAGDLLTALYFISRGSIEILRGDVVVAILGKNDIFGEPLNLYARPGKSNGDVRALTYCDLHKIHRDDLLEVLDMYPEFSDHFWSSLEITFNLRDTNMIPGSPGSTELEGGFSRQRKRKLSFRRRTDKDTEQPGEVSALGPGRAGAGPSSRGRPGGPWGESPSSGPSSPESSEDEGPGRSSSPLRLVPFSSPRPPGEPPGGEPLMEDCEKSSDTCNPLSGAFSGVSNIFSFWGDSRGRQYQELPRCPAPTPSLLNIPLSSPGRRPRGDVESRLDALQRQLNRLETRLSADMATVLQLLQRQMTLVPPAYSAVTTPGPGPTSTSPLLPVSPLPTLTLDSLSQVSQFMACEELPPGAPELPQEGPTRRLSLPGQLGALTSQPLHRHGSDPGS
row,SMILES,"hERG current change (%, negative = inhibition) at 10uM [%]"
1,Br.CCCn1c(=N)n(CC(=O)c2ccc(OCC(=O)OC)cc2)c2ccccc21,-52.7
2,CCOCCCNC(=O)C1CCN(Cc2ccc(OCc3ccccc3)c(OC)c2)CC1.O=C(O)C(=O)O,-43.3
3,NC(=S)Cc1nc2n(n1)Cc1ccccc1-2,21.6
4,CCOC(=O)c1c(CSc2nc(C)cc(C)c2C#N)n(C)c2cc(Br)c(OC(C)=O)cc12,8.76
5,O=C(OCC1OC(n2cc(Br)c(=O)[nH]c2=O)C(Br)C1O)c1ccccc1 (stereo not shown),8.3
6,COc1ccc([C@@H]2C[C@@H](c3ccccc3)Oc3c(C)ccc(C(C)C)c32)cc1,13.3
7,COc1ccccc1-n1c(O)c(C=NCCN2CCNCC2)c(=O)[nH]c1=O,14.4
8,O=C(O)CCCCCN1C(=O)C(O)=C(C(=O)/C=C/c2ccccc2)C1c1ccc2c(c1)OCO2 (stereo not shown),1.89
9,CCN1C(=O)/C(=C/c2cc(C)n(C)c2C)SC1=Nc1ccc(OC)cc1,9.24
10,CCN1CCN(S(=O)(=O)c2ccc(Cl)c(C(=O)N(C)CCOc3ccc(Cl)cc3)c2)CC1,-52.8
11,CN(C)S(=O)(=O)c1cc(C(=O)Nc2ccccc2C(=O)NC2CC2)ccc1Cl,-62.2
12,O=C(CCNC(=O)c1ccc([N+](=O)[O-])cc1)Nc1ccc(S(=O)(=O)N2CCOCC2)cc1,2.67
13,CC(=O)NCCn1c(SCC(=O)c2ccccc2)nc2ccccc2c1=O,-29.9
14,O=C(NCCc1ccccc1)C1CCCN(c2ncnc3c2nc2n3CCCCC2)C1 (stereo not shown),-59.9
15,O=C(O)C(=O)O.O=S(=O)(c1ccc(F)cc1)N1CCC(N2CCCCCC2)CC1,-26.3
16,N#Cc1ncccc1CCc1cccc(Cl)c1,-11.1
17,c1ccc(-c2nc(NCC3CCCO3)c3ccccc3n2)nc1 (stereo not shown),-23.3
18,COc1ccc(NS(=O)(=O)c2ccc(NC(=S)NC(=O)/C=C/c3ccccc3)cc2)nn1,-3.33
19,CCCN(C#N)c1nc(NCC)nc(NC(C)C)n1,-10.2
20,COc1ccc(-n2nc3c(c2NC(=O)COc2cccc(OC)c2)CS(=O)(=O)C3)cc1,-29.5
21,CC1CCN(C2=NC(=O)/C(=C/c3ccc(O)cc3)S2)CC1,-24.7
22,COc1cccc(-c2ccc(NC(=O)C3CCCN(Cc4ccco4)C3)cc2)c1 (stereo not shown),6.02

row,SMILES,"hERG current change (%, negative = inhibition) at 10uM [%]"
1,COc1cc(/C=N/O)ccc1OCc1ccc([N+](=O)[O-])cc1,-23.5
2,Cn1nc(C(=O)OCc2ccccc2F)c2ccccc2c1=O,13
3,O=C(C1CCCN1S(=O)(=O)c1cccc2nsnc12)N1CCCCC1 (stereo not shown),11
4,CCCCCCc1cc2cc(-c3nnc(-c4ccccc4)o3)c(=O)oc2cc1O,5.15
5,CC1CCN(CCOCCOc2ccc(Br)cc2Cl)CC1.O=C(O)C(=O)O,-75.5
6,O=C(c1cccc(Cl)c1)N1CCN(Cc2ccc3c(c2)OCO3)CC1,-16.6
7,Cn1cc(-c2ccccc2C(N)=O)c(=O)c2ccccc21,5.37
8,Cc1ccc(CNc2nc3ccccc3n3nnnc23)cc1,10.6
9,CC(=O)Nc1ccc(S(=O)(=O)N(C)c2ccccc2)cc1,0.318
10,Cc1n[nH]c(=O)c2c(NC(=O)CSc3nc4ccccc4c(=O)n3-c3ccc(OC(F)F)cc3)oc(C)c12,-59.2
11,O=c1oc2ccccc2n1CCn1c2ccccc2c2nc3ccccc3nc21,10.7
12,Cc1nn(-c2ccccc2)c(Cl)c1/C=N/Nc1ccc(Cl)c(C(=O)O)c1,21.3
13,NC(=O)c1ccc(-n2nnnc2SCC(=O)Nc2ccccc2)cc1,14.3
14,CC[C@@H]1CN(C)[C@H]2Cc3c([nH]c4ccccc34)C(=O)C[C@@H]1[C@@H]2C(=O)OC,11.8
15,CCc1ccccc1NC(=S)N(CCCN1CCOCC1)Cc1cccs1,-53.5
16,CCCOC(=O)c1cccc(NC(=O)c2cccnc2)c1,-39.7
17,CC(CN1CCC(n2nccc2NC(=O)c2ccccc2Cl)CC1)c1ccccc1 (stereo not shown),-68.9
18,COc1ccc(S(=O)(=O)Cc2ccc(C(=O)N3CCN(c4ccccc4)CC3)o2)cc1,-37.6
19,Cc1ccccc1NC(=O)C1CCCN(C(=O)NCc2ccccc2)C1 (stereo not shown),1.82
20,Cc1ccc(C)c(S(=O)(=O)Nc2cc(SCC(=O)O)c(O)c3ccccc23)c1,5.34
21,COc1ccc(C2SCC(=O)N2CC23CC4CC(CC(C4)C2)C3)cc1 (stereo not shown),3.15
22,CCOC(=O)c1c(NC(=O)c2nn(CC)cc2Br)sc2c1CCCCC2,8.6

row,SMILES,"hERG current change (%, negative = inhibition) at 10uM [%]"
1,O=C(O)CCC(=O)N1N=C(c2ccc(Br)cc2)CC1c1ccc(Br)cc1 (stereo not shown),20.6
2,Cc1cc(NC(=O)Nc2ccc(Cl)c(Cl)c2)n(-c2ccccc2)n1,13.9
3,CC(=O)OCC(=O)N1CCN(c2ccc([N+](=O)[O-])cc2)CC1,-63.3
4,COc1cccc(N2CCN(c3ccc(N4C(=O)CCC4=O)cc3[N+](=O)[O-])CC2)c1,13.7
5,Cc1ccc(-n2c(C)nnc2SCC(=O)N(C)C2CCS(=O)(=O)C2)cc1 (stereo not shown),12.9
6,COc1cc2[nH]c(=O)n(Cc3ccc(C(=O)N4CCC(N5CCCCC5)CC4)cc3)c(=O)c2cc1OC,12.3
7,Cc1ccc(C(=O)c2c3ccc([N+](=O)[O-])cc3[n+]([O-])n2CCC(N)=O)cc1,-32.6
8,CCSC1=C(C#N)C(c2ccc3c(c2)OCO3)C2=C(CCCC2=O)N1 (stereo not shown),-23.4
9,CCC(=O)OC1(C)C(=O)C=C2C=C(CCCCNC(=O)OC(C)(C)C)OC=C2C1=O (stereo not shown),6.58
10,CN(C)C(=O)c1cc(C(=O)c2ccc(F)cc2Cl)c[nH]1,11.4
11,NC(N)=N/N=C/c1c(Cl)cccc1Cl,-10.3
12,NS(=O)(=O)c1ccc(NC(=O)CSc2nnc(C3CC3)n2C2CC2)cc1,22
13,CCOc1ccccc1CN1CCCC(CNS(=O)(=O)c2ccc(OC)cc2)C1 (stereo not shown),-63.7
14,CCOC(=O)C1C(=O)NC(c2ccccc2)=NC1c1ccc(O)c(OC)c1 (stereo not shown),9.11
15,Cc1ccc(-c2ncccc2OC(=O)C23CC4CC(CC(C4)C2)C3)cc1.Cl,12
16,Cc1ccc(C)c(-n2cc(CNC(C)Cn3cncn3)c(-c3ccccc3)n2)c1 (stereo not shown),-45.6
17,O=C(CSc1cn(Cc2cccc(F)c2)c2ccccc12)NCc1ccc(F)cc1,9.86
18,CN(C(=O)COC(=O)CCC(=O)c1ccccc1)c1c(N)n(Cc2ccccc2)c(=O)[nH]c1=O,14.1
19,Cc1nc2c(C#N)cnn2c2c1CCNN2C,-1.38
20,FC(F)(F)c1cc(-c2cccs2)nc(-n2cc(Cl)cn2)n1,0.253
21,COc1ccccc1NC(=O)NCC(c1ccco1)N1CCCCC1 (stereo not shown),14.8
22,O=C(Nc1ccnn1C1CCN(Cc2cccc(OCCO)c2)CC1)c1cccc(F)c1,-12.3

row,SMILES,"hERG current change (%, negative = inhibition) at 10uM [%]"
1,COc1ccc(OCc2n[nH]c(=S)n2-c2ccc(C)cc2)cc1,0.659
2,COC(=O)CSc1cc([N+](=O)[O-])cc2c1c(C1OCCO1)nn2-c1ccccc1,-5.4
3,Fc1ccccc1Nc1nc(NCc2ccco2)nc(N2CCOCC2)n1,-15.8
4,CCOC(=O)c1cc(-c2ccccc2)nn1CC1CC(c2cccnc2)=NO1 (stereo not shown),3.47
5,Cn1c(=O)c2c(nc(SCCN3CCOCC3)n2Cc2ccccc2Cl)n(C)c1=O,-36.8
6,CC(=O)Nc1ccc(NC(=O)c2ccc(N(C)S(=O)(=O)c3ccc(C)cc3)cc2)cc1,6.8
7,CCc1ccc(NS(=O)(=O)c2ccc3[nH]cc(C(=O)NCC4CCCO4)c(=O)c3c2)cc1 (stereo not shown),15.4
8,COc1cccc(NC(=O)[C@@H]2CCCN2S(=O)(=O)c2cccc3cccnc23)c1,-5.87
9,O=C(CN1CCN(Cc2ccccc2)CC1)Nc1cccc(C(F)(F)F)c1,-71.6
10,CCCCCc1nc2c(c3c1CCCC3)CCCC2,-71.7
11,CC(=O)N1CCC2(CC1)C/C(=N\NC(=S)Nc1ccc(C)cc1)c1cc(O)ccc1O2,-70.8
12,CCOc1ccc2oc(C(=O)N3CCN(c4ccccc4OCC)CC3)c(C)c2c1,-52.6
13,Cc1ccc(S(=O)(=O)N2CCN(C(=O)CSc3ccccn3)CC2)c(C)c1,-26.5
14,c1ccc2c(c1)OCC(CNc1ncnc3sccc13)O2 (stereo not shown),-20.9
15,O=c1c2[nH]c3cccc(Cl)c3c2ncn1Cc1ccncc1,-13.6
16,O=C(CSc1nc2ccccc2[nH]1)c1ccco1,-4.74
17,O=C(NCC1(c2ccccc2)CCOCC1)c1cccs1,13.9
18,O=C(Nc1ccc(F)cc1F)C1CCN(c2ncnc3c2sc2cccc(F)c23)CC1,3.98
19,CC(Sc1nnc(CN2CCCC2)n1Cc1ccccc1)C(=O)Nc1ccc(F)cc1 (stereo not shown),-61.4
